Source: PubChem
The list is not random: actives were taken first. Their share in the collection is about 28%.
CYP2C9 inh: blockers of cytochrome P450 2C9 activity – biochemical, luminescence, ADME assay, primary screen | P11712 | CYP2C9 Supersomes, luciferin-H conversion | inhibition, % at 5 µM | 96,000 compounds, 20% hits;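 active = blocking of liver enzyme CYP2C9 beyond about 50% at 5 µM, limit read from the data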
CYP2C19 inh: blockers of cytochrome P450 2C19 activity – biochemical, luminescence, ADME assay, primary screen | 96,000 compounds, 21% hits | P33261 | inhibition, % at 5 µM | CYP2C19 Supersomes, luciferin-H EGE luminescence, 30 min;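 active = CYP2C19 inhibition above a set limit at 5 µM in the primary screen, cut at about 50% in these data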
Target sequence (P33261 whole entry, looked up): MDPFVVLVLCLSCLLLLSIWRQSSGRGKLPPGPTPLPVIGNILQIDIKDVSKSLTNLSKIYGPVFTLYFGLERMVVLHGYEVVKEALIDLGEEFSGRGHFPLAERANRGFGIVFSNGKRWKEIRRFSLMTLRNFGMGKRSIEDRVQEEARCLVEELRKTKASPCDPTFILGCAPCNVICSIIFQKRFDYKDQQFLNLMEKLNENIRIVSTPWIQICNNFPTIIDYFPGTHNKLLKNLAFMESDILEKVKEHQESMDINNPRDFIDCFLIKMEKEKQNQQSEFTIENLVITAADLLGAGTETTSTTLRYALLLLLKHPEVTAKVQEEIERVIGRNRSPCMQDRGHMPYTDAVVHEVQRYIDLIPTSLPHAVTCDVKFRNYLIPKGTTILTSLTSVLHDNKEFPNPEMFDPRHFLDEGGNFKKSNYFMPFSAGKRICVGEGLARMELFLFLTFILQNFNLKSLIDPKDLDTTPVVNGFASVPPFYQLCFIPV
CYP2C9 activ: human CYP2C9 activators, primary screen, biochemical, luminescence; Cytochrome P450 2C9 (Homo sapiens), P11712; recombinant CYP2C9, luciferin-H conversion; stronger effect = higher value; factor 1 = untreated enzyme, 0 = blocked; activation factor at 5 µM; 96,000 compounds, 1.4% hits;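 active = activation factor of 2 or more for CYP2C9 at a 5 µM dose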
CYP2C19 activ: human CYP2C19 activators, primary screen, biochemical, luminescence; recombinant CYP2C19, luciferin-H EGE luminescence; stronger effect = higher value; 0 = fully inhibited enzyme, 1 = untreated enzyme; activation factor at 5 µM; 96,000 tested, under 10 active; AID 1025, 2008;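 active = activation factor of at least 2 at 5 µM in the primary screen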
PLK1 PBD inh: Plk1 polo box domain binding inhibitors, primary screen, biochemical, fluorescence polarization; Serine/threonine-protein kinase PLK1 (Homo sapiens), P53350; Plk1 PBD phosphopeptide binding; 97,000 compounds, 0.13% hits; AID 693, 2007; inhibition, %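 (tested at about 20 µM)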; in the data active = inhibition above about 34%, passing the limit was not always enough
PLK1 inh: human PLK1 kinase inhibitors, primary screen, biochemical, TR-FRET | 97,000 compounds, 0.53% hits | inhibition, % at 10 µM | recombinant PLK1 kinase, TR-FRET peptide phosphorylation;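 active = inhibition of 50% or more in the single-concentration screen; inactive = inhibition below 50%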
Each line names hits and unclear results; the compound was inactive in the other large screens.

COC(=O)c1[nH]c2cc(OC)ccc2c1NC(=O)CCN1CCN(c2ccccc2)CC1	CYP2C9 inh 67
Cc1ccccc1OCc1nc2ccccc2c(=O)n1/N=C/c1ccco1	none (no result: CYP2C9 inh, CYP2C19 inh, CYP2C9 activ, CYP2C19 activ)
O=C(Nc1nc(-c2ccc(S(=O)(=O)N3CCCC3)cc2)cs1)C1COc2ccccc2O1 (centres undefined)	CYP2C9 inh 92, CYP2C19 inh 62
Cc1nc(-c2cccc(NC(=O)c3cccs3)c2)cs1	none (no result: CYP2C9 inh, CYP2C19 inh, CYP2C9 activ, CYP2C19 activ)
CCOc1ccccc1N1CCN(Cc2ccc(Br)s2)CC1	CYP2C9 inh 52.2
CCOc1ccc(OCC)c(S(=O)(=O)NCc2ccccn2)c1	none
O=c1c2ccccc2nc(-c2ccccc2)n1Cc1ccco1	none
Cc1c(C(=O)Nc2ccccc2)sc2nc(-c3ccccc3)cn12	CYP2C9 inh 76, CYP2C19 inh 70
O=[N+]([O-])c1cccc(-n2nnnc2CN2CCCCCC2)c1	CYP2C19 inh 94
CN(C)c1ccc(/C=N/Nc2ccc(-n3ccnc3)nn2)cc1	CYP2C9 inh 70, CYP2C19 inh 62
CC(NC(=O)c1ccco1)C(c1cccs1)N1CCN(c2ccccc2)CC1 (centres undefined)	CYP2C19 inh 55.8 (no result: PLK1 PBD inh, PLK1 inh)
CC1(C)CC(=NOC(=O)c2ccccc2)CC(C)(C)N1	none (no result: CYP2C9 inh, CYP2C19 inh, CYP2C9 activ, CYP2C19 activ)
COc1ccc(Cc2nnc(NC(=O)c3c(-c4ccccc4)noc3C)s2)cc1	CYP2C9 inh 93, CYP2C19 inh 84
Cc1cc(C)nc(SCCC(=O)N(C)C)n1	none
CC(C)(C)c1ccc(OCc2ccc(C(=O)N/N=C/c3ccc([N+](=O)[O-])cc3)o2)cc1	none
Cc1noc(C)c1COC(=O)Cc1ccc(Cl)c(Cl)c1	none
Clc1cccc(Cl)c1CO/N=C/c1c(-c2ccccc2)nc2n1CCS2	CYP2C9 inh 73
COC(=O)Nc1sc2c(c1C(N)=O)CCCCCC2	CYP2C19 inh 54.6
CCCc1cc(-c2n[nH]c(C(=O)OCC)c2-c2cscn2)c(O)cc1O	CYP2C9 inh 66.7, CYP2C19 inh 55.6
Cc1cc(C)cc(NC2=CC(=O)CC(c3ccco3)C2)c1 (centres undefined)	none
CCCC(c1nnnn1Cc1ccco1)N1CCN(c2cc(Cl)ccc2C)CC1 (centres undefined)	CYP2C9 inh 60
COc1ccc(-c2cc(=O)c3ccccc3s2)cc1	CYP2C9 inh 64.5
O=C1CC(c2ccccc2)Cc2nc3ncnn3cc21 (centres undefined)	CYP2C19 inh 99
CCC(=O)N(CCC(c1ccco1)c1ccccc1OC)Cc1cccs1 (centres undefined)	CYP2C9 inh 96, CYP2C19 inh 96
CC(C)(C)C(=O)N1CCN(c2ccc([N+](=O)[O-])c(NCC3CCCO3)c2)CC1 (centres undefined)	none
CCc1ccc(C2CC(c3cccc(OC)c3)n3nc(N)nc3N2)cc1 (centres undefined)	none (no result: PLK1 PBD inh, PLK1 inh)
COc1ccc(-c2nnc(COc3ccc4ccccc4c3)o2)cc1OC	none
Cc1n[nH]c(C)c1S(=O)(=O)N1CCCC(C(=O)NCc2cccs2)C1 (centres undefined)	none
CCCCCC(=O)Nc1nc(C)c(-c2csc(Nc3cc(OC)ccc3OC)n2)s1	CYP2C9 inh 55.1
CCOc1ccc(-n2c(SCC(=O)Nc3ccc4c(c3)OCCO4)nc3c(c2=O)SCC3)cc1	CYP2C9 inh 63, CYP2C19 inh 77
Cc1ccc(CNC(=O)c2ccccc2NS(C)(=O)=O)cc1	CYP2C9 inh 54.3, CYP2C19 inh 55.3
COC(=O)CNc1nc(OC)nc(N(C)C)n1	none
CCOc1ccccc1NC1=CC(=O)CC(c2ccccc2)C1 (centres undefined)	none
CC1CCN(CC(=O)Nc2sc3c(c2C#N)CCC3)CC1	CYP2C9 inh 56.2
CC1=C(C(=O)Nc2ccccc2)C(c2ccco2)C(C#N)=C(SCC(=O)OC(C)C)N1 (centres undefined)	none
O=C(CSc1nc2ccccc2n1-c1ccccc1)NCC1CCCO1 (centres undefined)	CYP2C9 inh 72, CYP2C19 inh 96
CN1Cc2sc(N)c(C#N)c2CC1(C)C	none
